Compounds with a hit are over-represented: about 1.7% of the library has one in this group of screens.
SUMO1 PPI mod = modulators of SUMO1 protein-protein interactions, primary screen, biochemical, uHTS; actives 0.33% (n = 360,000); SUMO1 binding to a labelled peptide, TR-FRET, 1 h; inhibition, % at 20 µM; Small ubiquitin-related modifier 1 (Homo sapiens), P63165; AID 602429, 2012; in the data active = inhibition above about 37%
ATG4B inh = ATG4B protease inhibitors, primary screen, biochemical, fluorescence, uHTS; Cysteine protease ATG4B (Homo sapiens), Q9Y4P1; actives 0.51% (n = 340,000); inhibition, % at 8.33 µM; ATG4B cleavage of LC3-PLA2, NBD-HPC fluorescence, 1 h; in the data active = inhibition above about 40%
Rin1-Abl PPI inh = inhibitors of Rin1-Abl protein binding, primary screen, biochemical, TR-FRET | Tyrosine-protein kinase ABL1 (Homo sapiens) + Ras and Rab interactor 1 (Homo sapiens), … | inhibition, % at 7.35 µM | actives 0.4% (n = 360,000); in the data active = inhibition above about 5%, passing the limit was not always enough
Neddylation inh = inhibitors of cullin neddylation, primary screen, biochemical, TR-FRET, uHTS, NAE and Ubc12; actives 0.58% (n = 360,000); NEDD8-conjugating enzyme Ubc12 (Homo sapiens) + NEDD8-activating enzyme E1 regulatory …; inhibition, % at 25 µM; in the data active = inhibition above about 36%
An asterisk follows results filed as active; nt = not tested or not shown.

SMILES | SUMO1 PPI mod | ATG4B inh | Rin1-Abl PPI inh | Neddylation inh
CCc1nc2ccc(C(=O)NCCN3CCNC3=O)cn2c1N(CCC(C)C)CCN(C)C | -3 | nt | -3 | -3
CCCC(=O)N1CCCC1(C)C(=O)Nc1ccc2c(c1)CCN2C(C)=O (centres undefined) | 3 | nt | 1 | 2
COc1ncnc2c1ncn2CCCNCc1ccc(C)o1 | 2 | nt | 2 | 7
CCOC(=O)Cc1cc(=O)n2[nH]c(C)c(-c3ccc(OC)cc3)c2n1 | 4 | -2 | 3 | 42*
CCCCCCCCCC1(CC(=O)OCC)SCCN1C(N)=O (centres undefined) | 12 | nt | -6 | 1
Cc1cc(N2CCCCC2)nc(-c2ccc(Br)cc2)n1 | 45* | -11 | -1 | -123
Nc1c(Cl)ncnc1N/N=C/c1ccc2ccccc2n1 | -14 | -25 | 6.4* | 0
O=C(O)CCN1C(=O)/C(=C\c2ccc(-c3nc4ccccc4s3)o2)SC1=S | 87* | -13 | 2 | -41
Nc1c2c(nc3ccn(Cc4ccccc4)c(=O)c13)CCC2 | 2 | 0 | -2 | 39*
NC(=O)c1cccc(-c2coc3c(C(=O)NC4CCCCC4)cccc23)c1 | 11 | nt | 1 | 17
COc1cc2c(C#N)c(N3CCCCC3)nc(N)c2c(N)n1 | 52* | -7 | -7 | -41
CCC(C(=O)OCC(=O)Nc1cccc(C(C)=O)c1)c1ccccc1 (centres undefined) | 0 | 5 | -2 | 5
COc1ccc(N=C2S/C(=C\c3ccc(OCC(=O)O)cc3)C(=O)N2CCc2c[nH]c3ccccc23)cc1 | 98* | 26 | -1 | -1
Cn1c(O)c(C=NCCCCCC(=O)O)c(=O)n(C)c1=O | 1 | -4 | 2 | 0
CCOC(=O)CSc1nnc(CNc2cccc(Cl)c2)n1C | 2 | -5 | 2 | -6
Cc1cccc(CSCC(=O)N2CCN(S(=O)(=O)c3ccccc3C#N)CC2)c1 | 3 | nt | 0 | 1
Oc1ccc(C[C@H]2CNC(=S)N2CC2CCCN2C[C@H](Cc2ccc(O)cc2)N2C[C@H](Cc3ccc(O)cc3)N(CC3CCCCC3)C2=S)cc1 (some centres undefined) | 10 | nt | 2 | -26
C=C(C)C(=O)Nc1cccc(C2=NOC3(C2)C[C@H](C(N)=O)N(C(=O)c2ccccc2C(=O)c2ccccc2)C3)c1 (some centres undefined) | 92* | 11 | -2 | -15
COc1ccc(S(=O)(=O)NC(=O)C2(C)CCN2C(=O)C2(c3ccccc3)CC2)cc1 (centres undefined) | 0 | nt | -5 | -6
Nc1nc(SCc2ccccc2)c2ncn(CCO)c2n1 | -7 | 2 | 5 | 6
CCCCNC(=O)C1(C)CCCCN1C(=O)c1ccc2c(c1)C(C)(C)CCC2(C)C (centres undefined) | 6 | nt | 0 | -4
O=C(Nc1ccc2c(c1)C(=O)NC2=O)c1ccc2ncsc2c1 | 42* | -9 | 2 | -64
COc1ccc(C2C3=C(CC(C)(C)CC3=O)Nc3c2c(=O)[nH]c(=O)n3Cc2ccccc2)cc1OC (centres undefined) | -9 | -15 | 0 | 44*
CC(C)(C)OC(=O)N1CCC[C@@H]1C(=O)NCc1ccccc1Cl | 0 | nt | nt | 0
COc1cccc(NC(=O)C2(C)CCN2CCc2ccccc2)c1 (centres undefined) | 34 | nt | -4 | 0
SMILES | SUMO1 PPI mod | ATG4B inh | Rin1-Abl PPI inh | Neddylation inh
CNC(=S)N/N=C/c1ccc(-c2ccc(C(=O)O)cc2)o1 | 2 | -1 | -5 | 48*
O=c1cc2oc3cc(O)c(O)cc3c(-c3ccccc3[N+](=O)[O-])c-2cc1O | 27 | 6 | 65* | -71
Cc1cc(C)cc(NC(=O)NN2C(C)CCCC2C)c1 (centres undefined) | 54* | -3 | -2 | 0
CCCS(=O)(=O)NC(=O)C1(C)CCCN(C(=O)c2cc(F)ccc2C)C1 (centres undefined) | 0 | nt | -1 | -6
Cc1ccc(C)c(C(=O)CN2Cc3ccccc3C2=O)c1 | 46* | -2 | 1 | 1
O=C(COC(=O)Cc1ccc(F)cc1)Nc1ccc2[nH]c(=O)[nH]c2c1 | 74* | -7 | -1 | 3
O=C(Cn1nc(-c2ccco2)ccc1=O)Nc1ccc(Br)cc1 | -16 | -1 | 0 | 45*
CC(C)(C)c1ccc(C(=O)N2CCN(c3ccc(N4CCOCC4)nn3)CC2)cc1 | -6 | -6 | 0 | 52*
O=C(Nc1ccccc1Cl)c1cc(C2CCCN(C(=O)c3ccccc3)C2)on1 (centres undefined) | -2 | nt | -1 | -26
Cc1nn(-c2ccccc2)c(Cl)c1/C=C(/CC(=O)O)c1nc2ccccc2s1 | -14 | -2 | 0 | -6
O=S(=O)(CCN1CCN(c2ccccn2)CC1)c1ccc(F)cc1 | -4 | -8 | 4 | 8
CCOc1ccccc1NC(=O)COC(=O)COc1cccc2c1OC(C)(C)C2 | 5 | nt | -3 | -4
Cc1c(C(=O)O)sc2nc(/C=C/c3cccc(F)c3)[nH]c(=O)c12 | -8 | -8 | 0 | 40*
COc1ccc(CNc2ncnc3c2[nH]c2cc(OC)c(OC)cc23)cc1 | 21 | -7 | 2 | nt
CC1(C(=O)NS(=O)(=O)c2ccc3c(c2)CCO3)CCN1C(=O)C1(c2ccc(Cl)cc2)CC1 (centres undefined) | 4 | nt | -3 | 6
O=C(c1ccc(C(F)(F)F)cc1)N1CCN(c2ccc(N3CCOCC3)nn2)CC1 | -14 | 1 | 0 | 59*
O=C(CCCN1C(=O)/C(=C/c2ccco2)SC1=S)Nc1ccccc1C(=O)O | 75* | 22 | -2 | 1
COc1cccc(NC(=O)CCC(=O)Nc2ccc3nc(N4CCOCC4)cc(C)c3c2)c1 | 5 | -14 | -3 | 43*
COc1cc2c(C#N)c(N3CCc4ccccc4C3)nc(N)c2c(N)n1 | 47* | -13 | 4 | -7
Cn1c2ccccc2c2cc(/C=N/NC(=O)c3ccc(O)cc3O)ccc21 | 7 | -5 | -3 | 68*
O=C(CC1S/C(=N/N=C/c2cccs2)NC1=O)Nc1ccc(Cl)cc1 (centres undefined) | 6 | 22 | -1 | -3
CC(=O)NC(c1ccccc1)c1nc(-c2ccccc2)cs1 (centres undefined) | 0 | nt | -4 | -5
Cc1ccc(O)c(CNc2cnc3ccccc3c2)c1 | -10 | -6 | 1 | 39*
CCc1nn2c(N3CCOCC3)cc(C)nc2c1-c1ccc(F)cc1 | 14 | 2 | -1 | -174
N#Cc1ccc(CSc2nnc(NC(=O)c3ccc4ncsc4c3)s2)cc1 | 40* | -8 | 2 | -125
CC(=O)C1CCC2C3CC=C4CC(SC(=N)N)CCC4(C)C3CCC12C (centres undefined) | -54 | 31 | 4 | -1
c1ccc(C[C@H]2COc3c4ccccc4nn32)cc1 | -2 | nt | nt | -3
Cc1c(/C=N\NC(=O)C2COc3ccccc3O2)c2ccccc2n1C (centres undefined) | 4 | -26 | 0 | 9
